High-throughput results as filed in PubChem.
AID923: qHTS Assay for Allosteric/Competitive Inhibitors of Caspase-1: Spectroscopic Profiling in AFC Spectral Region; 75,000 tested, 1.1% active; compound fluorescence, AFC spectral region (405/520 nm); Potency, µM (series often up to 57.5 µM), without a hit: top-dose fluorescence increase, most hits filed as activators; AID 923, 2007; further: potency means the concentration at half of the fitted maximal effect; 0% is about no effect
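Compound autofluorescence profiled at 405 nm ex/520 nm em during kinetic caspase 1 run (50 nM enzyme, 5 uM Ac-WEHD-AFC, HEPES pH 7.5, 10 mM DTT). Titration up to 57 uM; baseline from regression intercept, normalized to AFC standard curve.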
A350 fluor: compounds fluorescent in Alexa 350 spectral region | Compound autofluorescence, 340/450 nm, Alexa 350 dye-equivalents; hits give high values | max dye-equivalent concentration, M | 59,000 tested, 11% active | AID 590; in the data active means max dye-equivalent concentration above about 10 nM; inconclusive means mostly about 1.1 nM to 9.6 nM
4MU fluor: compound fluoresces in the 4-MU spectral region; max dye-equivalent concentration, M; AID 589; 59,000 tested, 11% active; compound autofluorescence, 340/450 nm, 4-MU equivalents; hits give high values; in the data active means max dye-equivalent concentration above about 10 nM; inconclusive means mostly about 1.1 nM to 9.6 nM
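Compounds in 100 mM Tris, pH 8.0, sat 15 min at room temperature before fluorescence was read at 340 nm excitation/450 nm emission; a per-plate six-point 4-MU standard curve converted signals to dye-equivalent concentration at each compound concentration.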
HSD17B inhib: blocks hydroxysteroid 17-beta dehydrogenase activity | AID 893 | Q99714 | 75,000 tested, 7.6% active | recombinant HSD17B10, NADH fluorescence kinetic | Potency, µM (series often up to 57.1 µM), inactives show at the highest dose activity change, negative = inhibition, actives largely listed as inhibitors;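 further: the protocol describes HADH2 (HSD17B10) and not the HSD17B4 of the title; potency means the concentration at half of the fitted maximal effect; on the % scale 0 is the no-effect control and ±100 the full control effect; nearly all actives have a fitted effect of over 70% in size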
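Activity followed as NADH fluorescence increase (ex 360, em 450 nm) every 30 seconds for 4 min, using final 90 uM beta-hydroxybutyryl CoA and 1 mM NAD+. Recombinant His-tagged enzyme, 20 nM, pH 9.0 Tris buffer, 15 min compound preincubation.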
HADH2 inhib: inhibitors of human HADH2 dehydrogenase | Q99714 | recombinant HADH2, NADH fluorescence, beta-hydroxybutyryl-CoA | Potency, µM (highest dose often 57.1 µM), inactives show at the highest dose activity change, negative = inhibition, most hits filed as inhibitors | 73,000 tested, 3.4% active; further: potency means the concentration at half of the fitted maximal effect; on the % scale 0 is the no-effect control and ±100 the full control effect; nearly all actives have a fitted effect of over 60% in size
Target sequence (Q99714 whole entry, looked up, one chain of several): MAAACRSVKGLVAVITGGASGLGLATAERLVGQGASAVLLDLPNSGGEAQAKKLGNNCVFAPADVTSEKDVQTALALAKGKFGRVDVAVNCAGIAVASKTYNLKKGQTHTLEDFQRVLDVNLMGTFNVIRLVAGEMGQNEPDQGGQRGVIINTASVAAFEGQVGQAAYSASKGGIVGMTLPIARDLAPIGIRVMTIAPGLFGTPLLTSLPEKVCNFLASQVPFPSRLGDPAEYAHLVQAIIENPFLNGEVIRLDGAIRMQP
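20 nM HADH2 + cpd, 15 min RT; add 1 mM NAD+/90 uM beta-hydroxybutyryl-CoA; kinetic fluorescence 360/450 nm, 4 min. Tris-HCl pH 9.0, 0.01% Tween-20.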
CRE Fsk mod: modulators of forskolin-stimulated CRE signaling in CHO cells; CHO CRE-bla reporter (cAMP response element driving beta-lactamase), forskolin EC10, beta-lactamase ratio; Potency, µM (doses to about 38.2 µM), for inactives: at the top dose activity change, negative = inhibition, actives largely listed as activators; 71,000 tested, 2.5% active; active means well fitted activation curve with a large enough effect in the signal ratio, with a control signal flat, not every such curve was filed as active; inconclusive means small, poorly fitted or top-dose-only effect, or effect the other way, or a change in a side signal; the % refers to the signal ratio; further: potency means the concentration at half of the fitted maximal effect; % of control where 0% means no effect
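Modulation of forskolin signalling: compounds in titration series added with EC10 NKH 477 to CHO cells carrying a CRE-driven beta-lactamase reporter, 3 h, 37C. CCF4 FRET ratio (460/530 nm, ex 405 nm) gives %activity and AC50.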
An asterisk follows results filed as active; i = inactive; ? = inconclusive; nt = not tested or not shown; [ ] = remark or other dose. Sampled rows, rich in hits. Any-hit rate of the full collection: about 14%. Unless noted, the call rests on the fitted dose curve; in most records, active means well fitted curve in the direction sought with a large enough effect; inconclusive means small, poorly fitted or top-dose-only effect, or another doubt; inactive means no such curve, though single readings can be large; an effect the other way counts as inactive or inconclusive.

SMILES | AID923 | A350 fluor | 4MU fluor | HSD17B inhib | HADH2 inhib | CRE Fsk mod
Cn1c(C(=O)NCCCN2CCCCCC2)cc2c(=O)n(C)c3ccccc3c21 | 1% | nt | nt | 25µM* | -11% | ?
Cc1ccc(N=Cc2cccc(O)c2O)c(C)c1 | 0% | nt | nt | 0% | 1µM* | nt
Cc1cc(C)n2cc(CSc3ncccc3C(=O)O)nc2n1 | -2% | 5.3e-08M* | 3.7e-08M* | 32µM* | 32µM* | -11%
Cc1c(C(=O)NN2CCOCC2)nn(-c2ccc(Cl)cc2Cl)c1-c1ccc(I)cc1 | -2% | nt | nt | -1% | 0% | -19%
O=C(COc1ccccc1)N(Cc1cc2ccccc2[nH]c1=O)CC1CCCO1 (stereo not given) | -1% | i | i | 9% | 13% | 15%
Cc1cc(N2CCOCC2)n2nc(-c3cccc(F)c3)cc2n1 | 3% | 4.7e-07M* | 2.9e-07M* | ? | ? | 11%
CCN1CCc2c(sc(NC(=O)c3ccc(S(=O)(=O)N4CCOCC4)cc3)c2C(=O)OC)C1 | 0% | 1.3e-08M* | ? | -10% | 0% | ?
COC(=O)[C@@]1(Cc2ccc(OC)cc2)[C@H]2c3cc(C(=O)N4CCCC4)n(Cc4cc(C)n(C)n4)c3C[C@H]2CN1C(=O)c1ccccc1 | 4% | nt | nt | 6% | -5% | -11%
COc1ccc(C(=O)Nc2ccc(Cl)cc2C(=O)NCc2ccco2)cc1OC | 0% | nt | nt | 234% | 17% | ?
CCCn1c(C)nc2c(NCCCN(CC)CC)nc(C)nc21 | -1% | nt | nt | 6% | -6% | 9%
COc1ccc2c(Cc3c4ccccc4cc4ccccc34)cncc2c1O | 18%[11.5 µM] | ? | i | 28%[11.4 µM] | -24%[11.4 µM] | 15%[7.6 µM]
COc1ccccc1NC(=O)CSc1nnc(-c2ccccn2)n1Cc1ccco1 | 0% | i | i | -5% | -3% | 10µM*
CO/N=C(\C)CCN1CCCCc2nc(C)c(C)cc21 | 0%[11.5 µM] | nt | nt | 2%[11.4 µM] | -7%[11.4 µM] | nt
COCCN(CCOC)c1nc(C)nc2c1nc(-c1ccccc1)n2CCN1CCCC1 | 0% | nt | nt | 32µM* | -17% | 15%
Cc1ccc2nc(NC(=O)c3cccs3)sc2c1 | -2% | 2.3e-08M* | 1.8e-08M* | ? | -7% | -24%
c1ccc2c(N3CCOCC3)nc(-c3ccoc3)nc2c1 | 0% | ? | i | -1% | 2% | 5µM*
Cc1cc(C)n2nc(C(=O)Nc3ccccc3N3CCOCC3)nc2n1 | -1% | i | i | 12% | 1% | ?
CCc1ccc2c(c1)C(C)=CC(C)(C)N2 | nt | 2.9e-08M* | 2.4e-08M* | nt | nt | nt
CCCCNC(=O)CC1N=C2c3ccccc3N=C(SCC(=O)Nc3cccc(C)c3)N2C1=O (stereo not given) | -3% | 1.3e-08M* | 1.4e-08M* | -9% | -7% | -16%
COC(=O)C/C=C\[C@@H](C)[C@H]1C=C[C@H](O)[C@@H](CO)O1 | -4%[11.5 µM] | nt | nt | 9%[11.4 µM] | 2%[11.4 µM] | nt
CCCn1c(-c2ccc(F)cc2)nc2c(NCCCCN(CC)CC)nc(C)nc21 | -2% | nt | nt | 25µM* | -12% | 22%
N=C(N)SCc1nc(-c2ccc(Cl)cc2)no1 | 2%[11.5 µM] | i | i | 0%[11.4 µM] | -8%[11.4 µM] | -8%[7.6 µM]
CC(C)NC(=O)N1CC[C@@]2(CCCN(C(=O)c3cc(C(F)(F)F)cc(C(F)(F)F)c3)C2)C1 | 2% | i | i | 6% | 4% | -6%
CCOC(=O)C1CCCN(CCC(C)c2ccccc2)C1 (stereo not given) | -2% | i | i | 7% | 7% | 4%
CCN1CCN(c2cc(C)c3cc(NC(=O)Cc4ccc(OC)c(OC)c4)ccc3n2)CC1 | 2% | nt | nt | 32µM* | 25µM* | -1%
SMILES | AID923 | A350 fluor | 4MU fluor | HSD17B inhib | HADH2 inhib | CRE Fsk mod
COC(=O)C/C=C\[C@H](C)[C@@H](OC)c1ccccc1Br | -1%[11.5 µM] | nt | nt | 0%[11.4 µM] | -8%[11.4 µM] | nt
C=C1C(=O)OC2C[C@@]3(C)CCCC(=C)[C@@H]3CC12 (stereo not given in full) | -2% | nt | nt | 8% | nt | nt
CCOC(=O)C1CCCN(C(=O)c2ccc3c(c2)OCO3)C1 (stereo not given) | 0% | i | i | -12% | -8% | -2%
NS(=O)(=O)c1ccc(N=C2C(=O)Nc3ccccc32)cc1 | 2%[11.5 µM] | 5.4e-08M* | 4.9e-08M* | 2%[11.4 µM] | 20%[11.4 µM] | 0%[7.6 µM]
CC(C)CCCC(C)C1CCC2C3CC=C4CC(=O)CC[C@@]4(C)C3CC[C@@]12C (stereo not given in full) | -4% | nt | nt | -11% | nt | nt
C[C@H](CO)NC(=O)[C@H]1C[C@@H]1[C@H](NP(=O)(c1ccccc1)c1ccccc1)c1ccccc1 | -1% | nt | nt | 3% | 7% | -13%
COC1Cc2ccccc2N(C(=O)N2CCN(CCO)CC2)c2ccccc21 (stereo not given) | 4% | 1.2e-08M* | 4.7e-08M* | -6% | 8% | ?
COc1ccc(C(=O)Nc2ccccc2C(=O)NCc2ccco2)cc1OC | 1% | 2.5e-07M* | 2e-07M* | ? | 16% | ?
Cc1cccc(OCc2nnc(SCC(=O)N(C(C)C)C(C)C)n2Cc2ccco2)c1C | 1% | i | i | -23% | -5% | 13µM*
COc1ccc(C2C(=O)N(C3CCCCC3)CC(=O)N2CCc2ccccc2)cc1OC (stereo not given) | 0% | i | i | 3% | -7% | 5%
O=C(O)CCc1ccc(-c2ccc(F)cc2)n1NC(=O)c1ccco1 | -1% | ? | i | -26% | -6% | -1%
O=C1CC(C(=O)Nc2ccc(O)c(C(=O)O)c2)C(c2ccccc2)O1 (stereo not given) | 2% | ? | ? | 32µM* | 25µM* | -8%
COc1ccc(N=C2C(=O)Nc3ccccc32)cc1 | -1% | i | i | -2% | -5% | -16%
CCc1ccc(C2CC(=O)N3CN(c4ccccc4)CSC3=C2C#N)cc1 (stereo not given) | 2% | nt | nt | 7.9µM* | 0.63µM* | -5%
CCc1cc2c(c(CC)n1)CCC(=O)N2Cc1ccc(-c2ccccc2-c2nn[nH]n2)cc1 | -2% | nt | nt | ? | -3% | 12%
CCOC(=O)c1ccc2[nH]c3c(c2c1)CN(C)CC3 | 0% | nt | nt | 25µM* | 3% | 22%
c1ccc(N2CCN(c3nc4cc5c(cc4s3)OCO5)CC2)cc1 | -3% | i | i | -12% | 7.9µM* | 3%
Oc1ccc(Cl)cc1Cc1cc(Cl)cc(Cc2cc(Cl)ccc2O)c1O | -6%[11.5 µM] | i | i | 3%[11.4 µM] | -16%[11.4 µM] | ?
COC(=O)c1ccc(C(NC(=O)OCc2ccccc2)/C(I)=C/[C@@H](C)C(=O)NCc2ccncc2)cc1 (stereo not given in full) | 2% | nt | nt | -8% | 4% | -10%
Cn1cc(-c2nc3ccccc3[nH]2)c2ccccc21 | 0% | i | i | 32µM* | 25µM* | 2%
